# Assay results taken from PubChem BioAssay.
# Calls of active or inactive are those of the source.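 The calls were made as follows: active = inhibition above 50%; inactive = the rest.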
# Test: human hepatoma cell viability loss – ATP luminescence, cytotoxicity control for P. falciparum antimalarial project, primary screen (AID 2303);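 also: 0% = DMSO wells and 100% = digitonin-killed cells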
# Conditions: HepG2 viability, 24-48 h, at 10 µM, hits give high values
row,Compound,inhibition
1,CCCCC(NCC)c1ccc(OCCOc2ccc(C(CCCC)NCC)cc2)cc1 (stereo not given),100% (active)
2,CC(C)(C)c1ccc(CN2CCCCC(NC(=O)c3cc(-c4ccccc4Cl)cs3)C2)cc1 (stereo not given),3% (inactive)
3,CN(C)Cc1cccc(-c2ccc(NC(=O)c3ccc4c(=O)n(CC5CCCO5)cnc4c3)cc2)c1 (stereo not given),28% (inactive)
4,CC1CCN(CC[C@H]2CCCN2S(=O)(=O)c2cccc(NC(=O)c3ccc(-c4ccc(Cl)cc4)o3)c2)CC1,45% (inactive)
5,CCOC(=O)C1=C(C)NC2=C(C(=O)CC(C)(C)C2)C1c1ccc(Cl)cc1 (stereo not given),4% (inactive)
6,CCn1cnc2c(N3CCCS3(=O)=O)cc(C(=O)N[C@@H](Cc3ccccc3)[C@H](O)CNC(C)(C)c3cccc(C(F)(F)F)c3)cc21,9% (inactive)
7,Cc1ccc2[nH]c(C3CCCNC3)c(-c3ccncc3)c2c1 (stereo not given),10% (inactive)
8,COC(=O)[C@@H](NC(=O)[C@H](CC(C)C)Nc1ccc(C#N)c2ccccc12)c1ccc(O)cc1,4% (inactive)
9,CCC(C)Oc1ccc(CCCON2C(N)=NC(N)=NC2(C)C)cc1 (stereo not given),65% (active)
10,C[C@H]1CN(Cc2cccc(-c3cc(CNC(=O)c4cccc(CN5CCN(CCOc6ccccc6)CC5)c4)ccc3F)c2)CCN1,59% (active)
11,O=C1CCCN1CCCNCc1cccc(-c2ccc(-c3nc4ccccc4[nH]3)s2)c1,-6% (inactive)
12,CC(=O)N[C@H](C(=O)Nc1cccc(-c2ccc(-c3nc4c(C)cccc4[nH]3)s2)c1)C(C)C,33% (inactive)
13,O=C(Cc1cccc(Cl)c1)Nc1cccc(-c2c[nH]c3nc(Nc4cccc(O)c4)ncc23)c1,23% (inactive)
14,CC(C)CNC(=O)c1cncc(-c2ccc(CN3CCC(N4CCCC4)CC3)cc2)c1,25% (inactive)
15,O=C(Nc1ccccc1Cc1ccccc1)c1ccccc1C(F)(F)F,0% (inactive)
16,CC(C)CCN1CCC(Oc2ccc(NC(=O)c3cccs3)cc2Cl)CC1,31% (inactive)
17,CNC(=O)c1cnc(Nc2ccc(N3CCN(C)CC3)c(C)c2)nc1NC,19% (inactive)
18,O=C(Nc1ccc(N2CCNCC2)nc1)c1oc(-c2ccccc2)nc1C(F)(F)F,7% (inactive)

row,Compound,inhibition
1,Cc1ccc2nc(C)cc(NN=Cc3ccc([N+](=O)[O-])cc3)c2c1,10% (inactive)
2,CN1CCN(CCCN(Cc2csc(-c3ccc(CNCc4ccccc4)cc3)n2)C(=O)Nc2ccc3ccccc3c2)CC1,12% (inactive)
3,CCOc1ccccc1N1CCN(CCCNC(=O)/C(=C/C=C/c2cc3cc(Cl)c(Cl)cc3[nH]2)OC)CC1,45% (inactive)
4,CC(O)C1CCCCN1C(=O)c1cccc(-c2cccc(-c3nc4ccc(F)cc4[nH]3)c2)c1 (stereo not given),42% (inactive)
5,COc1cc(CN2CCC(NC(=O)[C@H](Cc3ccccc3)NC(=O)Nc3ccc(Oc4ccccc4)cc3)C2)ccc1O (stereo not given in full),10% (inactive)
6,COc1ccc(CNC2CCCC2)cc1-c1ccc(S(=O)(=O)NCCN2CCCC2)s1,17% (inactive)
7,CS(=O)(=O)CCOCc1ccc(-c2ccc3ncnc(Nc4ccc(OCc5cccc(F)c5)c(Cl)c4)c3c2)o1,1% (inactive)
8,Oc1ccc(Nc2ccnc3cc(Cl)ccc23)cc1,0% (inactive)
9,CC[C@H]1CN(Cc2cccc(O)c2)CC[C@H]1CCCc1ccnc2ccc(O)cc12,14% (inactive)
10,COc1ccc(Nc2nc(NC3CCCC3)cc(-c3ccc(OC)cc3)n2)cc1,12% (inactive)
11,Cc1cc(N2CCCC2=O)ccc1-c1ccc(C(=O)N2CCC(Oc3cccc(Cl)c3)CC2)cc1,34% (inactive)
12,Cc1[nH]c2ccc(NS(C)(=O)=O)cc2c1C1CCN(CCC2CCN(C(=O)/C=C/c3ccc(Cl)c(Cl)c3)CC2)CC1,23% (inactive)
13,O=[N+]([O-])c1ccc(Nc2nc(NN=Cc3ccc(-c4ccc([N+](=O)[O-])cc4)o3)nc(Nc3ccccc3)n2)cc1,-9% (inactive)
14,COc1cccc(Nc2nc(C)cc(NCc3ccc(-c4c(C)noc4C)cc3)n2)c1,33% (inactive)
15,CC(C)CCNC(=O)[C@@H]1[C@H]2C(=O)N(C3CCCCC3)C(=O)[C@H]2[C@H]2C=C[C@@H]3C(c4ccc(C(C)(C)C)cc4)=NO[C@@H]3N21,-4% (inactive)
16,COc1ccc(-c2cccc(NC(=O)c3cccc(C#N)c3)c2)cc1CN1CCN(C)CC1,25% (inactive)
17,COc1ccc2nccc(N3CCC(SCCNS(=O)(=O)c4ccc5c(c4)NC(=O)CS5)C3)c2n1 (stereo not given),20% (inactive)
